The panel holds about 83,000 compounds, 20% with a hit somewhere; the sample as a whole holds those more often.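 Testing used 96-well plates and a 48-hour single-concentration exposure. Example: -40 means 40% of the starting cells died.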 Active and inactive are the calls of the source. The calls were made as follows: active = growth percent below 10; inactive = the rest.
Tested on: IGROV1 ovarian
Experiment: NCI-60 one-dose screen, 48 h (100 = growth as untreated, 0 = no growth, -100 = all killed)
Details: 10 µM unless noted

**Q.** For CCC(C)/C(=C\C#N)NCCCN/C(=C/C#N)C(C)CC (stereo unspecified), which growth is on record?
**A.** 102% (inactive)

**Q.** For CC1(c2ccc(Cl)cc2)OC(=O)CC(=O)O1, which growth is on record?
**A.** 108% (inactive)

**Q.** Which growth does the source give for CCN(CC)CCOc1ccc(Cl)c(C)c1 here?
**A.** 99.6% (inactive)

**Q.** For Nc1cccc(Cl)c1N, which growth is on record?
**A.** 88% (inactive)

**Q.** Which growth does the source give for O=[N+]([O-])c1cc(Cl)c2[nH]c3c(Cl)cc([N+](=O)[O-])cc3c2c1 here?
**A.** 9.12% (active)

**Q.** With CSc1nc2c(c(=O)[nH]1)C(c1ccc(C)cc1)C=C(C(=O)O)N2 (stereo unspecified) as the compound, how does the growth read?
**A.** 107% (inactive)

**Q.** Which growth does the source give for COc1cc(/C=C/C(=O)/C=C/c2cc(OC)c3c(c2)OCO3)cc2c1OCO2 here?
**A.** 90.3% (inactive)

**Q.** Which growth does the source give for Oc1ccccc1/C=N/NC(=S)NC1CC2C=CC1C2 (stereo unspecified) here?
**A.** 62.2% (inactive)

Tested on: OVCAR-3 ovarian
Experiment: as above
Details: 10 µM unless noted

**Q.** Which growth does the source give for COC(=O)c1cccc2c1N(C)c1c(cccc1C(=O)OC)CC2 here?
**A.** 102% (inactive)

**Q.** With COc1ccc(/C=C2\N=C(c3ccccc3)N(C(=O)c3ccccc3O)NC2=O)cc1 as the compound, how does the growth read?
**A.** 118% (inactive)

**Q.** Which growth does the source give for c1cc2[nH]ncc2cc1-c1nc2ccc3[nH]ncc3c2c2c1CCC2 here?
**A.** 56.4% (inactive)

**Q.** For COc1ccc(CCNC2=CC(=O)CCC2)cc1OC, which growth is on record?
**A.** 105% (inactive)

**Q.** With O=C(Nc1ccncc1)C(=O)c1cn(S(=O)(=O)c2ccc(Cl)cc2)c2ccccc12 as the compound, how does the growth read?
**A.** -22.3% (active)

**Q.** With O=C(Nc1cccc(-n2cc(-c3ccncc3)c(-c3ccc(Cl)c(O)c3)n2)c1)Nc1ccc(Cl)c(Cl)c1 as the compound, how does the growth read?
**A.** -4.74% (active)

**Q.** For O=C(Nc1ccncc1)C(=O)c1cn(S(=O)(=O)c2ccccc2F)c2ccccc12, which growth is on record?
**A.** -27.1% (active)

**Q.** With CCN(CC)CCOC(=O)C(c1ccccc1)(c1ccccc1)C(C)C as the compound, how does the growth read?
**A.** 80.5% (inactive)

Reference: PubChem BioAssay (NCI)
